Most compounds without a hit are left out; they make up all but 4.2% or so of the library.
RecA splice inh = blocks M. tuberculosis RecA intein splicing; P9WHJ3; cell-free RecA intein splicing, fluorescence; inhibition, % (test concentration not listed); 290,000 tested, 0.75% active; in the data active = inhibition above about 30%;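 note: 0% = vehicle wells and 100% = reference inhibitor control wells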
Target sequence (P9WHJ3 whole entry, looked up, canonical isoform): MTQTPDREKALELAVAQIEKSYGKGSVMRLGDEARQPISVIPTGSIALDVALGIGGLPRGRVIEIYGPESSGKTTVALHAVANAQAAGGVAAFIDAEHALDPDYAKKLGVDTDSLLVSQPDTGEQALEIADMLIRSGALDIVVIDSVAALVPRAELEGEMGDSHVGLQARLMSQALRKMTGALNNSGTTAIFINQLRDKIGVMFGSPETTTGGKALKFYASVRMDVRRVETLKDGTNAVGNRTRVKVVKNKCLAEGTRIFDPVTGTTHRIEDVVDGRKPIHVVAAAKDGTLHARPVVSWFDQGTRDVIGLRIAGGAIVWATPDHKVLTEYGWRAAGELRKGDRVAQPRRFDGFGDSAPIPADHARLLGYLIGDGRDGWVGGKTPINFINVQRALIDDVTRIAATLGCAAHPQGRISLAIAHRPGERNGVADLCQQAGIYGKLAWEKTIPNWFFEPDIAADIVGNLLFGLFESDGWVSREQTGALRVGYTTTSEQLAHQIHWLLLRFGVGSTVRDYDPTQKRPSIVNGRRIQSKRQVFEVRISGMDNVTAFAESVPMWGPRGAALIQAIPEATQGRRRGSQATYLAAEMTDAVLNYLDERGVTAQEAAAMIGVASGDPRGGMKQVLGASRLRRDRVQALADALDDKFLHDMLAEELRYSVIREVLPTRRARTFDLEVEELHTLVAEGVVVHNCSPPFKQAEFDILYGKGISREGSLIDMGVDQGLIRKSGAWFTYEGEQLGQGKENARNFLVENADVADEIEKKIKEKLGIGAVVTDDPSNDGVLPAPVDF
GDH-TPI counter-1 = counter-screen for M. tuberculosis FBA inhibitors: GDH-TPI coupled enzymes. GDH-TPI coupled enzyme counterscreen, NADH absorbance. inhibition, % at 4.8 µM. 360,000 tested, 1.2% active. AID 588335; in the data active = inhibition above about 30%;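 note: 0% = DMSO wells and 100% = wells lacking the enzyme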
CCHFV vOTU inh = blocks the CCHF virus ovarian tumor domain protease; CCHFV vOTU protease, Pep-AMC fluorescence; inhibition, % at 11.5 µM; 370,000 tested, 0.55% active; AID 651958; in the data active = inhibition above about 30%; note: 0% = vehicle wells with enzyme and 100% = no enzyme wells
Mtb FBA inh = inhibitors of M. tuberculosis fructose-bisphosphate aldolase; AID 588726; purified M. tuberculosis FBA, fluorescence read-out; inhibition, % at 1 µM; 360,000 tested, 2.3% active;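 note: 0% = vehicle and 100% = reference inhibitor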
Mtb FBA inh conf = Mtb FBA inhibition, confirmed | shares compounds with Mtb FBA inh | purified M. tuberculosis FBA, fluorescence read-out | inhibition, % at 1 µM | 5,600 tested, 78% active | AID 651616;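 note: 0% = vehicle wells and 100% = reference inhibitor wells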
GDH-TPI counter-2 = counter-screen for M. tuberculosis FBA inhibitors: GDH-TPI coupled enzyme inhibition; 5,600 tested, 81% active; GDH-TPI coupled enzyme counterscreen, fluorescence; AID 652141; shares compounds with Mtb FBA inh; inhibition, % at 1 µM; in the data active = inhibition above about 10%
GDH-TPI dose = inhibits GDH-TPI coupling enzymes in dose response | shares compounds with Mtb FBA inh | GDH-TPI coupled enzyme assay, fluorescence, artifact counterscreen | IC50, µM | 170 tested, 79% active | AID 652145; call rule not given here
The depositor's hits bear a star; / = no result given; + = active, no number. Cut-off read from the data, not from the text of the source, unless noted: active = inhibition above about 27%; inactive = the rest.

SMILES | RecA splice inh | GDH-TPI counter-1 | CCHFV vOTU inh | Mtb FBA inh | Mtb FBA inh conf | GDH-TPI counter-2 | others
Cc1cccc2cc(C#N)c(NCCNC(=S)NCCCN3CCOCC3)nc12 | -31.6 | -5.7 | -24.6 | 30.6* | 145.8* | 107.5*
CNc1cncc(-c2c(OC)cccc2OC)n1 | / | 8.4 | -100.9 | 77.2* | + | +
O=C(/C=C/[C@H]1O[C@@H](n2cnc3c(NC(=O)c4ccccc4)ncnc32)[C@H](O)[C@@H]1O)NCc1ccc2c(c1)OCO2 | / | / | -4.7 | -1.7 | / | /
CSCCC(NC(=O)c1ccccc1)C(=O)O (stereo not given) | 6.4 | 6.0 | -9.2 | 42.3* | / | +
Cc1cc(=O)n(C(C)(C)C)c(=O)n1Cc1ccccc1 | -2.6 | -0.6 | -11.1 | 2.6 | / | /
Cn1cnc([N+](=O)[O-])c1S(=O)(=O)Oc1cccc2ccccc12 | / | 7.3 | 21.9 | 1.2 | / | /
CCOC(=O)CCCCCC(=O)Nc1ccc2c(c1)C(=O)N([C@@H](C)CO)C[C@@H](C)[C@H](CN(C)C(=O)Nc1ccccc1)OCCCC[C@H](C)O2 | / | 6.2 | 10.8 | 0.8 | / | /
COc1cc2c(cc1OC)CN(Cc1cccs1)CC2 | 1.1 | -3.2 | -13.1 | 28.7* | 97.7* | 86.5*
Cc1ccc(S(=O)(=O)N(C)C[C@H]2OCCCC[C@H](C)Oc3ccc(NC(=O)Nc4cccc5ccccc45)cc3C(=O)N([C@@H](C)CO)C[C@H]2C)cc1 | / | 24.7 | 0.8 | 10.4 | / | /
CCCCNC(=O)C[C@H]1C[C@@]2(C(=O)OC)C(=C[C@H](C3CCCC3)O[C@@H]2C)N(Cc2ccco2)C1=O | / | / | 7.2 | / | / | /
COP(=O)(OC)C(NC(=O)OCc1ccccc1)C(C)C (stereo not given) | / | / | -4.5 | / | / | /
CC1=C2NC(N)=[N+](CC3CC3)C(Cc3ccccc3)[C@@H]2n2c(=O)n(-c3ccccc3)c(=O)n2C1 (stereo not given in full) | / | / | -6.4 | / | / | /
C/C(=N\NC(=O)c1nnn(-c2nonc2N)c1COc1ccc(F)cc1)c1ccc(Cl)cc1 | -2.8 | -2.0 | -9.3 | 28.6* | + | +
Cc1ccc(S(=O)(=O)N2CCN(C(=O)NCc3ccc(C(=O)O)cc3)CC2)cc1 | -2.0 | -5.5 | 6.8 | -1.2 | / | /
CC(C)(Cc1ccccc1)/[N+]([O-])=C\c1ccc(C(F)(F)F)cc1 | 0.8 | -1.7 | -2.3 | -3.1 | / | /
O=C(CSc1ccccc1)N1CCCC(N2CCN(c3ccccc3)CC2)C1 (stereo not given) | -0.6 | -10.2 | 15.0 | -2.6 | / | /
COc1ccc(-c2cn3c(n2)CCC3)cc1 | 1.1 | -9.8 | 9.6 | 19.2 | / | /
CC(C)C[C@H]1CN(CCCC[C@@H]2CNC(=O)C(=O)N2Cc2ccccc2)C(=O)C(=O)N1CCc1ccccc1 | / | / | 4.8 | / | / | /
c1ccc2oc(-c3ccc4nc[nH]c4c3)nc2c1 | -3.3 | 9.1 | -9.5 | 60.0* | + | 169.3*
CC(NC(=O)c1ccccc1O)c1ccccc1 (stereo not given) | 3.0 | 5.0 | -5.8 | 40.6* | 156.5* | 121.9*
Cc1ccc(-n2c3nc(=O)n(C)c(=O)c-3cc3ccccc32)cc1 | -92.7 | 13.0 | -34.6 | 27.5* | 93.1* | 87.1*
CCCCNC(=O)C(c1ccc(OCC(=O)OC)c(C(=O)OC)c1)N(CCc1c[nH]c2ccccc12)C(=O)CCCCCN1C(=O)NC(c2ccc(-c3ccccc3)cc2)C(C(=O)OCc2ccccc2)=C1C (stereo not given) | 3.1 | / | / | / | / | /
O=C(COC(=O)C12CC3CC(CC(Br)(C3)C1)C2)Nc1cccnc1Cl | 2.7 | 15.2 | 3.1 | 32.3* | 58.5* | 49.1*
CCOc1ccc(CN(C)C(=O)CCNC(=O)c2ccco2)cc1 | / | -1.6 | 5.0 | 4.7 | / | /
COc1cc2ccc(=O)oc2c(O)c1O | / | 12.8 | -0.5 | 4.5 | / | /
SMILES | RecA splice inh | GDH-TPI counter-1 | CCHFV vOTU inh | Mtb FBA inh | Mtb FBA inh conf | GDH-TPI counter-2 | others
O=C(N/N=C/c1ccc(Cl)cc1)c1ccc2c(c1)OCO2 | -0.2 | 13.8 | -8.1 | 1.9 | / | /
Cc1cccc(-c2cccc3c4c([nH]c23)[C@@H]2C[C@H](N(C)C(=O)c3ccccc3C)[C@H]([C@H](C)O)C(=O)N2CC4)c1 | / | / | -5.8 | / | / | /
COc1ccc2[nH]c(C(=O)NCc3ccccc3)cc2c1 | 0.4 | 11.2 | -10.3 | 55.5* | 64.3* | 46.2*
Cc1nc2c3cnn(-c4ccc(C)c(C)c4)c3ncn2n1 | 1.6 | 6.6 | 10.4 | 38.1* | 118.6* | 96.0*
CCNC(=S)Nc1ccc2c(c1)c(=O)n(C)n2-c1cc(C)cc(C)c1 | / | 12.8 | -7.0 | 8.5 | / | /
COc1ccc2nc(NCCCNC(=O)c3cc(OC)c(OC)c(OC)c3)c(C#N)cc2c1 | -393.1 | 8.4 | -39.9 | 31.7* | 13.0 | -4.7 | GDH-TPI dose=4.38*
COc1ccc(OC)c(/C=N/NC(=O)c2[nH]ncc2Br)c1 | / | 21.4 | -34.4 | 39.3* | + | +
S=c1[nH]c(-c2ccccc2)cn1/N=C/c1cccc2ccccc12 | 6.0 | 3.2 | -7.3 | 32.8* | 15.1 | -2.8 | GDH-TPI dose=>10
Cc1ccc(-c2cc(C(=O)NCCN3CCOCC3)c3ccccc3n2)o1 | -60.7 | 22.7 | -44.8 | 42.8* | 119.7* | 89.5*
CCCCn1nc2cc(C(=O)NC3CCc4ccccc43)ccc2c1OCC (stereo not given) | 5.7 | -3.5 | -17.1 | 53.1* | + | +
CC(=O)Nc1ccc2c(c1)nc1n2CCN(C2CCCCC2)C1 | / | 7.7 | -41.5 | 55.6* | 197.2* | 135.5*
O=C(NCCc1c[nH]c2ccccc12)OCc1cn(Cc2cccc(F)c2F)nn1 | / | / | 3.3 | / | / | /
O=C(CCC1CCCN(C(=O)C2=CCCC2)C1)N1CCN(c2ccccn2)CC1 (stereo not given) | 2.8 | 5.4 | -1.7 | 40.8* | 0.6 | -2.9
COCc1cc(C)nc(NCCc2ccccc2)c1C#N | -1.6 | 5.9 | -58.3 | 72.0* | + | 181.9*
CC1CN(C(=S)NC2CCCC2)CC(C)O1 (stereo not given) | 3.4 | -1.0 | -10.0 | -0.4 | / | /
CCCc1cc(=O)oc2cc(C)cc(OCC(=O)O)c12 | -4.5 | 16.8 | -48.8 | 97.3* | 144.3* | 109.1*
Cc1ccc(CC(=O)Nc2nnc(-c3ccc(F)cc3)o2)c(C)c1 | -2.4 | 12.0 | / | 2.3 | / | /
Cn1c(=O)n(C)c2cc(S(=O)(=O)Nc3ccccc3C(=O)O)ccc21 | 0.0 | 10.6 | 3.2 | 28.9* | + | +
Cc1cc(C)c(C#N)c(N2CCCC(C(N)=O)C2)n1 (stereo not given) | -4.0 | -3.5 | -12.3 | 56.5* | + | +
O=C1C(NC(=O)N2c3ccccc3C=Cc3ccccc32)CCCCN1Cc1cccc(Cl)c1 (stereo not given) | / | / | 2.2 | / | / | /
Cc1cc(C(=O)N2CCCC(C)(C(=O)NS(=O)(=O)C3CC3)C2)nn1C(C)(C)C (stereo not given) | / | 1.3 | 2.6 | 0.5 | / | /
c1cnn2c(-c3ccc4c(c3)CCO4)cnc2c1 | / | 4.5 | 5.2 | 1.9 | / | /

Screening data from PubChem BioAssay.
